hNpr1 antagonist: blocks ANP-stimulated signaling of human Npr1 receptor; P16066; HEK293 hNpr1 GloSensor cGMP, ANP-stimulated luminescence; Potency, µM (doses to about 46.3 µM), inactives show at the top dose activity change, negative = inhibition, actives largely listed as inhibitors; 76,000 compounds, 1.6% hits; AID 1347048; calls by dose curve; note: nearly all actives have a fitted effect of over 60% in size
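Compound pre-incubated 30 min at room temperature on GloSensor-loaded HEK293 cells stably carrying hNpr1 and the pGS-40F cGMP biosensor. Stimulation uses hNppA at 0.1 nM final; luminescence is taken at baseline and 20 min post-agonist.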
3T3 cytotox: NIH 3T3 cell cytotoxicity; NIH 3T3 viability, CellTiter-Glo ATP luminescence, 48-72 h; Potency, µM (top dose mostly 96.7 µM), without a hit: top-dose activity change, negative = cytotoxicity, usual class: inhibitors; 94,000 compounds, 4.3% hits; AID 1345082; note: nearly all actives have a fitted effect of over 55% in size
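Cytotoxicity was measured by CellTiter-Glo ATP luminescence after 48 or 72 h compound exposure at 37 °C. Mouse NIH 3T3 fibroblasts were seeded at 400 cells/well and dosed by 23 nL pin transfer.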
HEK293 tox: HEK 293 cell cytotoxicity. HEK 293 viability, ATP luminescence (CellTiter-Glo), 48-72 h. Potency, µM (top dose mostly 115 µM), inactives show top-dose activity change, negative = cytotoxicity, most hits filed as inhibitors. 94,000 compounds, 6.6% hits; note: nearly all actives have a fitted effect of over 60% in size
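Luminescence from cellular ATP, measured with CellTiter-Glo, indicates HEK 293 viability. Cells plated at 250 cells/well are treated with compound for 48 or 72 hr at 37 degree Celsius before reagent addition.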
FLuc inh: Photinus pyralis luciferase inhibition | Potency, µM (top dose mostly 115 µM), hits mostly inhibitors | 76,000 compounds, 2.5% hits | purified P. pyralis luciferase, luminescence, biochemical; note: nearly all actives have a fitted effect of over 65% in size
Target sequence (P08659 whole entry, looked up): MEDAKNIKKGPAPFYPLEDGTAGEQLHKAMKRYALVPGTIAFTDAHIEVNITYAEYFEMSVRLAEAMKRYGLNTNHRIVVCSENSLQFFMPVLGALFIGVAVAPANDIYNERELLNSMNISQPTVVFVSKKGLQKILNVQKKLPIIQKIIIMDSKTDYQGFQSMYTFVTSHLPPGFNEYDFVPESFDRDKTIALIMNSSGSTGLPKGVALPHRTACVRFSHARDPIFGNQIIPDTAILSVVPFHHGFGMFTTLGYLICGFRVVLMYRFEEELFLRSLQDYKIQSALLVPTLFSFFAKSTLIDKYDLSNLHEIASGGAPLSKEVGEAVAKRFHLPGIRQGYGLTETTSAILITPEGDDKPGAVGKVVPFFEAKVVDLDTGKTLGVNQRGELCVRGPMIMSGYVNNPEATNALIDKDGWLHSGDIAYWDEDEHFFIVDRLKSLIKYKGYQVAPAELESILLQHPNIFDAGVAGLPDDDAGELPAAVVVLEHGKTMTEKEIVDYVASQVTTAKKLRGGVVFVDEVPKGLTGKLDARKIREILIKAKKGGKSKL
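Biochemical qHTS: compound (6-point titration) added to 10uM D-luciferin plus 10uM ATP in Tris acetate pH 7.5 buffer with Mg, Tween-20 and BSA, then purified enzyme at 10nM; light output imaged.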
GPT2 inhibitor: blocks human glutamate pyruvate transaminase 2; AID 1671188; 100,000 compounds, 0.25% hits; Recombinant GPT2, coupled pyruvate oxidase/HRP Amplex Red fluorescence; Potency, µM (highest dose often 57.7 µM), without a hit: at the highest dose activity change, negative = inhibition, hits mostly inhibitors; note: nearly all actives have a fitted effect of over 60% in size
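Inhibition is scored from Amplex Red fluorescence generated when pyruvate oxidase and HRP act on pyruvate released by GPT2. Reactions contain 10ng/uL enzyme, 250uM a-KG and 2mM L-alanine and run 30 min at room temperature.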
* marks the source's active call; other numbers are inactive results; i = inactive; ? = inconclusive; . = not tested or not shown; [ ] = dose if it differs, or a comment. Only some compounds are listed: those with a hit (about 10% of all), similar ones and a draw of the others. Unless noted, calls come from the whole dose curve; as a rule, active = well fitted curve in the direction sought with a large enough effect; inconclusive = small, poorly fitted or top-dose-only effect, or another doubt; inactive = no such curve, though single readings can be large; an effect the other way counts as inactive or inconclusive. % is set by controls: 0 for no effect and ±100 for the full control effect; potency is the fitted concentration of half-maximal effect.

SMILES	hNpr1 antagonist	3T3 cytotox	HEK293 tox	FLuc inh	GPT2 inhibitor
O=C(C1CCN([S+](=O)([O-])c2cccc(C(F)(F)F)c2)CC1)N1CCC(N2Cc3cccn3C2=O)CC1	.	?	?	.	i
Cc1ccc(C(=O)N[C@H]2CO[C@H]3[C@@H]2OC[C@@H]3n2cc(CC3CCCCC3)nn2)cc1	-4%[70.6 µM]	35µM*	?	i	1%[88.5 µM]
COCC1CN(C2CCC2)CC12CCN(C(=O)c1ccnn1C)CC2 (stereo unspecified)	.	-2%	4%	.	i
CN1CCN(c2ccc(-c3cc4c(ccn4C)c(C(=O)NCc4cnccn4)n3)cc2)CC1	-1%	?	45µM*	?	3%
O=C(C1CCCCC1)N1CC[C@H](c2nc3ccc(C(F)(F)F)cc3[nH]2)C1	0%[70.6 µM]	?	?	i	-3%[88.5 µM]
COc1cc(F)ccc1-c1cn(C)c(=O)n2cc(CN3CCOCC3)nc12	3%[70.6 µM]	112µM*	-8%[172 µM]	i	0%[88.5 µM]
Cn1c(C(=O)NC(C)(C)C)cc2c1CCN(Cc1cccc(F)c1)C2	1%	?	?	i	-3%
Cc1cccc(-c2cccc(CN3CCC(NC(=O)C(C)(C)C)CC3)c2)c1	.	?	45µM*	.	-3%
Cc1noc(C)c1CCC(=O)N1CCC2(CC1)CC(CCOCC1CC1)CCO2 (stereo unspecified)	.	-31%	-28%	.	i
Fc1ccccc1-c1cc2c(cn1)CN(Cc1ccncc1)CCN2	?	?	?	71µM*	-6%[88.5 µM]
CCC1Oc2ccc(NC(=O)Cc3ccc(F)cc3)cc2CN(Cc2ccc(Cl)cc2)C1=O (stereo unspecified)	-19%	10µM*	?	i	4%
COc1cc(OC)cc(-c2nn(-c3ccc(C)cc3C)c(OC(C)=O)c2-c2ccc(NC(C)=O)cc2)c1	-18%	?	?	i	13µM*
O=C(NCCc1ccccc1)c1cn2cc(-c3ccc(C(F)(F)F)cc3)sc2n1	.	-12%	-4%	.	-8%
COc1ccc([C@H]2C[C@@H](O)[C@@H](O)[C@@H]2NCc2cn(C)c3ccccc23)cc1	-24%[70.6 µM]	89µM*	?	i	-6%[88.5 µM]
Cc1ccccc1C(=O)N1CCC(C(=O)N2CCC3(CC2)CC(=O)Nc2ccccc2O3)CC1	.	-17%	?	.	i
Cc1ccccc1C(=O)N1CC(N2C(=O)c3c(c(C)nn3-c3ccccc3)C2C(C)C)C1 (stereo unspecified)	.	?	50µM*	.	.
O=c1n(-c2ccc(Cl)cc2)nc2n1CCN(Cc1ccccc1)C2	.	8.9µM*	?	.	-11%
CC1CCC2(CC1)OCC(C(=O)NCc1ccccc1)N2C(=O)c1ccc(Cl)c(Cl)c1 (stereo unspecified)	0%	20µM*	?	i	-8%
COCCNC(=O)[C@@H]1C[C@H](Oc2ccccc2)CN1S(=O)(=O)c1c(C)noc1C	0%	-7%	-15%	i	i
COCC(=O)N1CCCC(C(=O)N2CCC(N3CCCC3=O)CC2)C1 (stereo unspecified)	.	i	-2%	.	i
Cc1csc(NC(=O)c2nc(C(O)c3ccccc3)oc2C)n1 (stereo unspecified)	?	79µM*	?	i	0%[88.5 µM]
FC(F)(F)c1cccc(C2=NOC3(CCN(Cc4ccccc4)C3)C2)c1 (stereo unspecified)	.	?	45µM*	.	?
O=C1CC(c2ccccc2)N(Cc2ccncc2)CCCN(S(=O)(=O)c2cccc(F)c2)CCN1 (stereo unspecified)	-13%	?	45µM*	i	i
CC(=O)N1CCN(C(=O)c2ccc3nc(-c4ccnc(Cl)c4)oc3c2)CC1	.	-24%[138 µM]	-9%[172 µM]	.	-3%[88.5 µM]
CN1N=C(N)c2cn([C@@H]3O[C@H](COP(=O)(O)O)[C@@H](O)[C@@H]3O)c3ncnc1c23	.	.	.	.	14µM*
SMILES	hNpr1 antagonist	3T3 cytotox	HEK293 tox	FLuc inh	GPT2 inhibitor
O=C(Cn1cnnn1)N1CC(c2noc(C3CCCN3CC3CC3)n2)C1 (stereo unspecified)	7%	3%	4%	i	2%
CCN1C(=O)C2(CCN(S(=O)(=O)Cc3ccc(Cl)cc3)CC2)c2ccccc21	-12%	25µM*	35µM*	i	i
CCc1nc(C)c(C(=O)N2CCC(c3[nH]ncc3-c3ccccc3C)CC2)o1	?	?	?	i	2%
COc1ccccc1-c1[nH]nc2ncc(C(=O)N3CCNC(=O)C3)nc12	3%[70.6 µM]	?	-15%[172 µM]	i	i
O=C(NCCc1ccncc1)C1c2ccccc2C(=O)N(C2CCCCC2)C12CCCCC2 (stereo unspecified)	-30%	?	40µM*	i	-9%
Cc1nc(C)c(C(=O)N2CCCN(Cc3ccncc3)C(c3ccccc3)CC(=O)NCC2)s1 (stereo unspecified)	5%	-6%	-5%	i	i
c1ccc(CNC[C@H]2Cn3c(-c4ccc5c(c4)OCCO5)cnc3CO2)cc1	-23%[70.6 µM]	-22%[138 µM]	?	i	-10%[88.5 µM]
CCCNC(=O)[C@@H]1Cc2cn(Cc3nccn3C)c3cccc(c23)[C@H](CC(C)C)N1	-2%[70.6 µM]	100µM*	45µM*	i	-3%[88.5 µM]
COc1ccccc1Oc1ncccc1CNC(=O)Nc1cccc(C#N)c1	4%	32µM*	?	i	-2%
CC(=O)N1CCc2nc(C3CC3)nc(-c3ccc(O)cc3)c2CC1	.	-23%[138 µM]	-5%[172 µM]	.	2%[88.5 µM]
COc1ccc(Cl)cc1-c1ccc2c(c1)C(=O)N1C[C@@H](NS(=O)(=O)c3ccc(F)cc3)C[C@H]1C(=O)N2	-28%	?	35µM*	i	-12%
CN(Cc1ccccc1)Cc1nnc(C(=O)N2CCC[C@@H]2c2ccc(Br)cc2)n1Cc1ccccc1	-20%	18µM*	32µM*	i	4%
CN(C)CCC(=O)N1Cc2ccccc2CC2(CCCCN2Cc2cccnc2)C1 (stereo unspecified)	.	3%	0%	.	3%

From PubChem BioAssay
